# Compound activity: PubChem BioAssay, National Center for Advancing Translational Sciences (NCATS)
# ELG1 repair inh: blocks ELG1-dependent DNA repair in HEK293T cells | HEK293T ELG1-luciferase reporter, luminescence, 16 h; DNA damage induced by 5-fluorouridine | Potency, µM (titrated, usually from 46.1 µM), for the others: at the highest dose activity change, negative = inhibition, actives largely listed as inhibitors | actives 2.3% (n = 330,000) | AID 504467; note: potency is the fitted concentration of half-maximal effect; nearly all actives have a fitted effect of over 55% in size
#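 Cells (2,000 per well) received 5-fluorouridine plus test compound or DMSO and were incubated 16 hr at 37 °C, 5% CO2. Luciferase activity was read by luminescence 30 min after ONE-Glo addition; signal suppression marked inhibition of damage-induced ELG1 function.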
# Gal4-VP16 FLuc: counter-screen for ROR gamma inhibitors: Gal4-VP16 reporter; Drosophila S2 Gal4-VP16 UAS-luciferase, luminescence, 20 h; Potency, µM (highest dose often 53.6 µM), for inactives: at the highest dose activity, negative = inhibition, actives largely listed as inhibitors; actives 3.5% (n = 310,000);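 note: Gal4-VP16 expression switched on by copper sulfate through the metallothionein promoter; potency is the fitted concentration of half-maximal effect; nearly all actives have a fitted effect of over 50% in size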
# RORg inh: blocks mouse ROR gamma transcriptional activity. Drosophila S2 Gal4-RORgamma UAS-luciferase reporter, 20 h. actives 5.4% (n = 310,000). Potency, µM (highest dose often 53.6 µM), for the others: at the highest dose activity change, negative = inhibition, most hits filed as inhibitors. P51450. AID 2551; note: potency is the fitted concentration of half-maximal effect; nearly all actives have a fitted effect of over 60% in size
# Target sequence (P51450 whole entry, looked up, the tested form may be a part): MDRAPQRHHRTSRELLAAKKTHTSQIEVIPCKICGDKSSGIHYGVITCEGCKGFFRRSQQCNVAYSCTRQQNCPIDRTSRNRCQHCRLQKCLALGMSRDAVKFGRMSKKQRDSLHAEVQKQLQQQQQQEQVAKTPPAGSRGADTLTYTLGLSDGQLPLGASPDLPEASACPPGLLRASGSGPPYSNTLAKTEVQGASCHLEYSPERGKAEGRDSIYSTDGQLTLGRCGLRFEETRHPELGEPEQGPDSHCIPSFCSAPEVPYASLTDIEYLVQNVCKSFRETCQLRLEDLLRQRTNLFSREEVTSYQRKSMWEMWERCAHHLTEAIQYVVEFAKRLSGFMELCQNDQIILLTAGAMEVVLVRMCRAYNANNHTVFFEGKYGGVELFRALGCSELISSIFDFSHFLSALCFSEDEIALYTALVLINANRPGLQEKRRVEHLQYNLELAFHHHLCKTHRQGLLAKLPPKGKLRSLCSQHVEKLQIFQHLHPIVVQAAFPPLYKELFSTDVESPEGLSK
#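 ROR gamma transcriptional activity was tracked as Gal4-UAS luciferase output in stably transfected Drosophila Schneider cells, with compound added 1 hr before 700 uM copper sulfate induction and a 20 hr ambient-temperature incubation.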
# DT40 TDP1 CPT: DT40-hTDP1 cell growth loss with CPT. chicken DT40 Tdp1-/-;hTDP1 cells + 20 nM CPT, ATP luminescence, 48 h. Potency, µM (titrated, usually from 46.2 µM), without a hit: top-dose activity change, negative = growth inhibition, actives largely listed as inhibitors. actives 12% (n = 420,000); note: potency is the fitted concentration of half-maximal effect; nearly all actives have a fitted effect of over 55% in size
#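 Cell growth measured by CellTiter-Glo luminescence after a minimum 48 h, 37 C compound exposure with 20 nM CPT in Tdp1-knockout DT40 cells stably expressing hTDP1, seeded 400/well; qHTS titration format.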
# IL-1B inflam inh: inflammasome signaling inhibition, IL-1 beta readout | activity change, % at 57.5 µM | THP-1 LPS/ATP IL-1B secretion, AlphaLISA, 16 h; active compounds read low | actives 4.7% (n = 360,000); in the data active = activity change below about -50%; inconclusive = mostly about -30% to -49%
#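 THP-1 cells pretreated 1 hr with compounds (up to 57.5 uM final), then stimulated with LPS (250 ng/mL final) plus ATP (1.25 mM final); secreted IL-1B measured by AlphaLISA after 16 hr, decreased signal indicating inhibition.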
# DT40 TDP1 no CPT: qHTS for Inhibitors of human tyrosyl-DNA phosphodiesterase 1 (TDP1): qHTS in cells in absence of CPT | Potency, µM (doses to about 46.2 µM), without a hit: top-dose activity change, negative = growth inhibition, usual class: inhibitors | actives 15% (n = 420,000) | DT40 Tdp1-/- hTDP1 cells, no CPT, ATP luminescence, 48 h; note: potency is the fitted concentration of half-maximal effect; nearly all actives have a fitted effect of over 55% in size
#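 Camptothecin absent (DMSO only). Human TDP1-complemented DT40 knockout cells, 400 cells/well, 37 °C for minimum 48 hr; ATP measured via CellTiter-Glo, 30 min dark incubation, luminescence.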
# Active calls of the source: *; ? = inconclusive; nt = no result given; [ ] = remark or other dose. Hits are enriched below; roughly 21% of the tested compounds scored in any of these assays. Unless noted, calls come from the whole dose curve; as a rule, active = well fitted curve in the direction sought with a large enough effect; inconclusive = small, poorly fitted or top-dose-only effect, or another doubt; inactive = no such curve, though single readings can be large; an effect the other way counts as inactive or inconclusive. % is set by controls: 0 for no effect and ±100 for the full control effect.
SMILES,ELG1 repair inh,Gal4-VP16 FLuc,RORg inh,DT40 TDP1 CPT,IL-1B inflam inh,DT40 TDP1 no CPT
CCOc1ccccc1CNC(=O)c1cnc2sc(N3CCOCC3)nn2c1=O,nt,nt,nt,-0.6%,nt,-13.0%
Cc1ccc(-c2cn3nc(-c4ccccc4)c(-c4ccccc4)nc3n2)cc1,0.0%,-2.5%,18.3%,?,-74.4*,?
CCN1CCN(CCNC(=O)C2CCN(Cc3nc(-c4ccc(Cl)cc4)oc3C)CC2)CC1,-2.3%,-0.8%,11.1%,nt,nt,nt
Cc1ccc(C(=O)Nc2nnc(S(=O)(=O)N3CCCc4ccccc43)s2)cc1,nt,nt,nt,-10.9%,nt,15.0%
Cc1ccc2cccc(OCC(=O)N(C)CC(=O)Nc3ccc(F)cc3)c2n1,-0.6%,nt,nt,-20.0%,-5.5,-7.6%
CC1(C(=O)NS(=O)(=O)Cc2cccc(Cl)c2)CCN1C(=O)c1ccc(C2CCCCC2)cc1 (stereo not drawn),nt,nt,nt,-22.5%,6.4,-2.8%
O=C(N/N=C/c1c(Cl)[nH]c2ccccc12)c1ccc2c(c1)OCCO2,?,-4.9%,-0.8%,?,-56.9*,?
COC(=O)[C@@]12C[C@@H](CC(=O)NCc3cccs3)C(=O)N(CCc3ccc(OC)c(OC)c3)C1=CCC(C)(C)C2,nt,nt,nt,20.6µM*,?,?
COc1ccc(OC)c(NC(=O)Cn2cnc3sc(C)c(S(=O)(=O)N4CCN(c5ccccc5OC)CC4)c3c2=O)c1,nt,nt,nt,20.6µM*,nt,?
Cc1cc(C(=O)Nc2ccccc2-c2nc(CNC(=O)c3cc4ccccc4cn3)c(C)o2)c(C)o1,nt,nt,nt,0.5%[9.04 µM],nt,-1.7%
COc1ccc(C(O)c2nc(-c3ccc4ccccc4c3)cs2)cc1 (stereo not drawn),nt,nt,nt,?,15.2,16.4µM*
COc1ccc(S(=O)(=O)Nc2ccccc2OC)cc1NC(=O)CC1CC2CCC1C2 (stereo not drawn),?,-4.5%,-2.7%,?,2.3,16.4µM*
Cc1sc2ccccc2[n+]1CCc1ccccc1,nt,nt,nt,6.31µM*,nt,3.16µM*
Cc1nnc(NC(=O)c2ccc(S(=O)(=O)N(C)Cc3ccccc3)cc2)o1,-28.7%,0.562µM*,0.199µM*,?,25.9,23.1µM*
COc1ccc(-c2noc(-c3ccc(N4CCOCC4)c([N+](=O)[O-])c3)n2)cc1OC,nt,nt,nt,-13.3%,nt,-2.2%
Cc1cccc(OCc2nc(C#N)c(N3CC(C)CC(C)C3)o2)c1 (stereo not drawn),-12.4%,-12.7%,-15.5%,6.51µM*,-9.6,?
CSc1ccc(CNCc2c(C(=O)O)c(C)n(Cc3ccc(F)cc3Cl)c2C)cc1,nt,nt,nt,?,nt,-21.4%
COc1ccc(-c2cc(C(=O)N/N=C/c3sccc3C)c3ccccc3n2)c(OC)c1,?,?,4.47µM*,?,-9.2,?
Cc1cn([C@H]2C[C@H](O)[C@@H](CNC/C=C/c3ccccc3[N+](=O)[O-])O2)c(=O)[nH]c1=O,nt,nt,nt,-7.3%,-12.1,?
COc1ccccc1-c1nccc(-n2ccnc2)n1,nt,1.6%,-21.9%,2.3%,nt,-9.4%
CCc1ccc(Sc2cc(C(=O)NCc3cccc(OC)c3)c3ccccc3n2)cc1,nt,nt,nt,16.4µM*,nt,?
CCOCCn1c(=O)c2c(nc3n2CC(C)CN3CCc2ccccc2)n(C)c1=O (stereo not drawn),?,-14.7%,-8.7%,25.9µM*,-4.8,?
CCOC(=O)C1CCN(S(=O)(=O)c2c[nH]c(=O)[nH]c2=O)CC1,11.7%,nt,nt,-13.1%,-6.7,5.2%
O=S1(=O)CC(N2CCN(Cc3ccccc3F)CC2)CN1Cc1cn(Cc2ccc(C(F)(F)F)cc2)nn1 (stereo not drawn),nt,nt,nt,13µM*,-21.4,9.2µM*
Cc1cccc(-c2noc(CCC(=O)Nc3ccccc3)n2)c1,-3.3%,-12.0%,-11.0%,?,12.0,?
SMILES,ELG1 repair inh,Gal4-VP16 FLuc,RORg inh,DT40 TDP1 CPT,IL-1B inflam inh,DT40 TDP1 no CPT
O=C1CCC/C(=N/NC(=O)c2sc3ccccc3c2Cl)C1,?,28.7%,-40.3%,-7.7%,70.8,-18.5%
Cc1cc(C(=O)COC(=O)c2ccc3c(c2)OCO3)c(C)n1CC1CCCO1 (stereo not drawn),?,4.6%,-15.0%,9.2%,14.3,-13.6%
N#Cc1ccc(-c2cccs2)nc1SCc1c(F)cccc1Cl,nt,nt,nt,0.82µM*,nt,0.651µM*
Cc1cccc(NC(=O)Nc2cccs2)c1C,nt,nt,nt,25.9µM*,nt,?
NC(=O)C1(N2CCCCC2)CCN(CC(=O)Nc2ccccc2Sc2ccccc2)CC1,?,-5.2%,27.3%,?,-78.6*,?
O=C(Nc1sc2c(c1C(=O)NCC1CCCO1)CCC2)c1cc(=O)c2cc(Cl)ccc2o1 (stereo not drawn),nt,nt,nt,9.1%,nt,?
CCCN(CCC)c1nc(NC2CCN(C(=O)OCC)CC2)nc(OC)n1,?,?,-22.4%,16.4µM*,-5.9,20.6µM*
Fc1ccc2c(c1)c1n[nH]c(=S)nc1n2CCc1ccccc1,-3.0%,2.82µM*,1.41µM*,?,-9.6,?
CCCCCNC(=O)c1ccc2c(=O)n(CCc3ccccc3)c(=O)[nH]c2c1,nt,nt,nt,-12.0%,nt,-13.5%
O=C(N/N=C/c1cccs1)c1ccccn1,?,?,14.1µM*,-4.6%,-25.0,-24.8%
CCn1c(Cl)c(C=O)s/c1=N\S(=O)(=O)c1ccccc1,?,-7.1%,9.0%,0.82µM*,-3.3,0.366µM*
COc1ccc(C(=O)Nn2c(CC(C)C)nc3cc(Cl)ccc3c2=O)c(OC)c1,-8.2%,-0.6%,-4.8%,?,23.7,20.6µM*
Cc1c(NC(=O)CN2CCN(C(c3ccccc3)c3ccccc3)CC2)c(=O)n(-c2ccccc2)n1C,11.9%,4.8%,1.3%,7.4%,-3.4,-2.4%
Cc1ccc(NC(=O)Nc2cccs2)nc1,?,-13.7%,?,-28.2%,8.0,-16.5%
Clc1ccc2nc(C3CCCCC3)c(Cc3ccsc3)n2c1,nt,nt,nt,23.1µM*,0.0,?
COCCNC(=O)C1(C)CCN(Cc2noc(-c3c(C)noc3C)n2)C1 (stereo not drawn),nt,nt,nt,0.3%,31.6,-0.4%
